Bioassay records (PubChem BioAssay)
VACV E9 pol inh: vaccinia E9 polymerase processive synthesis inhibitors, primary screen, biochemical, absorbance. Vaccinia virus DNA polymerase (E9) processive complex. in vitro processive DNA synthesis, absorbance read-out; hits give low values. normalized absorbance, % (no concentration beside the values). 0.94% of 46,000 active; in the data active = normalized absorbance mostly below about 85%, no sharp cut-off; inactive = mostly above about 86%
* = called active by the depositor. The sample as a whole holds a higher share of hits than the screen did.

SMILES	VACV E9 pol inh
CN(C)/C=C/C(=N)SCc1c(F)cccc1Cl	75.0*
S=C(Nc1ccccc1)Nc1ccccc1-c1nc2ccccc2[nH]1	68.5*
CCOC(=O)c1cnc2ccccc2c1NCCO	94.6
CCOC(=O)c1cnc2c(ccc3ccccc32)c1NCCOC(=O)C(C)(C)C	100.3
CCc1ccc(-n2c(N(C)Cc3ccccc3)nc3ccccc3c2=O)cc1	90.1
CC(C)c1ccc(NC(=O)C(c2ccccc2)N2CCc3ccccc32)cc1 (configuration not stated)	95.7
CCN1CN=C(SCc2cccc(C#N)c2)NC1	68.7
CC1(C)OC(=O)N(Nc2ccccc2)C1(C)O (configuration not stated)	100.5
O=C1N/C(=N\O)S/C1=C/c1ccc(O)cc1	84.2*
Cc1c(CC(=O)O)c(=O)oc2c(C)c3occ(C(C)(C)C)c3cc12	97.9
CC(=O)/C(C#N)=C(\N=C\N(C)C)SCc1c(Cl)cccc1Cl	102.2
Cc1ccc2oc(-c3ccccc3)cc(=NCCO)c2c1	48.6*
CCCCN1CCN(c2nc(-c3ccccc3)c3cc(C)ccc3n2)CC1	100.5
CCOC(=O)c1ccc(SC)cc1OC	100.6
CCn1cc(C(=O)N2CC(C)CC(C)C2)c(=O)c2cc(S(=O)(=O)N3CC(C)CC(C)C3)ccc21 (configuration not stated)	97.5
Cc1[nH]n(-c2ccccc2)c(=O)c1Sc1ccc(Cl)cc1	100.1
CSc1nnc(NC(=O)COc2ccc(Cl)cc2Cl)s1	101.0
Cc1ccc(C)n1-c1cccc(N)c1	99.9
CCOC(=O)c1cnc2ccc(F)cc2c1NCc1cccnc1	94.2
Cc1cccc2nc(CSC(=S)NCC3CCCO3)cn12 (configuration not stated)	110.3
O=C(c1cnn(C(=O)C2CC2)c1)c1cc(Cl)ccc1O	101.9
CCCCN(C)C(=O)c1ccc(Sc2ccc(Cl)cc2)c(NC(C)=O)c1	81.6
COc1ccccc1/C=[N+]1\N=C([O-])C(NC(=O)c2cccc(C)c2)C1c1ccc(Cl)cc1 (configuration not stated)	100.0
CNC(=O)COc1ccc(NC(=O)CCn2nc(-c3ccc(Cl)cc3)c3ccccc3c2=O)cc1	100.3
CCOC(=O)c1sc(NC(=O)c2ccccc2OC)nc1-c1ccccc1	100.0
SMILES	VACV E9 pol inh
Cc1cccc2nc(CSC(=S)NCc3cccnc3)cn12	72.2*
Cc1nc2ccccc2c2oc(C(=O)NCCN3CCN(C)CC3)cc12	61.8*
Cc1cc(CNC(=O)c2cnc3ccccc3n2)c(C(F)(F)F)o1	101.1
Oc1ccc(N=c2cc(-c3ccccc3)oc3ccc(Cl)cc23)cc1	98.0
NC(=O)c1cc[n+](CC2=C(C(=O)O)N3C(=O)C(NC(=O)C(c4ccccc4)S(=O)(=O)[O-])C3SC2)cc1 (configuration not stated)	83.3*
COc1ccc(-c2n[nH]c(C(F)(F)F)c2-c2cnn(-c3ccccc3)c2)c(O)c1C	93.9
Cc1ccc2oc(=O)cc(CN3CCOCC3)c2c1	99.2
Cc1cc(C)nc(NC2=NCCN2)n1	48.1*
N#C/C(=C\O)c1ccc(Cl)cc1Cl	92.2
O=C(Nc1c2c(nn1-c1cccc(Cl)c1)CS(=O)C2)c1cccc(Br)c1 (configuration not stated)	99.9
COCCN1Cc2cccc(C(=O)NC(C)C34CC5CC(CC(C5)C3)C4)c2C1=O (configuration not stated)	100.0
CCOC(=O)N1CCC(NC(=O)c2cc(Cl)sc2Cl)CC1	116.0
CN(C)CCNc1cc(-c2ccncc2)nc2ccccc12	62.7
CN1/C(=C\C=C2C(=O)c3ccccc3C2=O)Sc2ccccc21	103.8
Cc1[nH]n(-c2cccc(Cl)c2)c(=O)c1N=O	67.3*
Cc1ccccc1C=Nc1ccccc1C#N	99.8
C=CCC1CCCCC1NC1CCCCC1 (configuration not stated)	100.5
O=C(O)Cn1cc(C(=O)C2CC2)c2ccccc21	88.9
Cc1nc2ccccn2c1-c1ccnc(=S)[nH]1	97.6
N#Cc1ccccc1N=Cc1cccc(O)c1O	86.4*
CC(=S)/C=C1\Sc2ccccc2N1C	100.8
O=C(O)CCNc1ccccc1C(=O)O	100.2
CC(C)CCNC(=O)c1ccc2c(=O)n3c(nc2c1)CCCCC3	99.8
CC(=O)Nc1nc(C2CC2)cc(-c2ccccc2)c1C#N	84.6*
COc1ccc2[nH]c3c(c2c1)CCNC3CC(=O)O (configuration not stated)	103.8
Cc1ccc(S(=O)(=O)c2ccc(NN)cc2)cc1	95.0
